Measurements from PubChem BioAssay (EPA / NIEHS).
Where “and” joins values, the source holds several entries; their conditions need not be identical. Identical values can stand only once. The source holds several records for some structures; these can differ, active in one and inactive in another. Calls of active or inactive are those of the source. The calls were made as follows: active = hit-call score of the fitted dose curve at least 0.9, where 1 is the maximum; inactive = score below 0.9.

Columns and labels:
[1] = read-out: Human Leukocyte Antigen - DR isotype (HLADR), HLA-DRA (gene 3122); test: BSK_3C_HLADR: BioMAP Diversity Plus: 3C Assay for Human Leukocyte Antigen - DR isotype (HLADR) Biomarker Activity (AID 2283019); settings: primary human endothelial cells (HUVEC); actives raise or lower the signal
Outline: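 Compound added to primary HUVEC cultures, 24 h incubation, then HLA-DR determined by ELISA; endpoint derived by bidirectional fitting relative to DMSO negative control.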

[2] = read-out: Interleukin-8 (IL8), CXCL8 (gene 3576); test: BSK_3C_IL8: BioMAP Diversity Plus: 3C Assay for Interleukin-8 (IL8) Biomarker Activity (AID 2283020); settings: primary human endothelial cells (HUVEC); actives raise or lower the signal
Outline: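 HUVEC, 3C stimulation; 24 h compound exposure; IL-8 read by ELISA; gain or loss of signal fitted relative to DMSO control.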

[3] = read-out: Monokine induced gamma interferon (MIG), CXCL9 (gene 4283); test: BSK_3C_MIG: BioMAP Diversity Plus: 3C Assay for Monokine induced gamma interferon (MIG) Biomarker Activity (AID 2283021); settings: primary human endothelial cells (HUVEC); actives raise or lower the signal;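 as to AC50: MIG protein level measured by immunoassay in the treated endothelial cultures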
Outline: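 HUVEC, 3C system; 24 h chemical exposure; MIG by ELISA; bidirectional fit vs DMSO baseline.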

[4] = BSK_3C_SRB: Viability Assessment in the BioMAP Diversity Plus: 3C Assay (AID 2283023); settings: primary human endothelial cells (HUVEC);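 also: fitted both ways against DMSO so a hit may be signal rise or drop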
Outline: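 Overt cytotoxicity is gauged in parallel confluent HUVEC cultures by SRB total-protein staining at the time of biomarker measurement, 24 h after dosing. Gain or loss of signal is fitted versus DMSO.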

[5] = read-out: Matrix Metallopeptidase 1 (MMP1), MMP1 (gene 4312); test: BSK_BE3C_MMP1: BioMAP Diversity Plus: BE3C Assay for Matrix Metallopeptidase 1 (MMP1) Biomarker Activity (AID 2283024); settings: primary human bronchial epithelial cells; actives raise or lower the signal
Outline: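 ELISA read-out of MMP1 in human lung bronchial epithelial primary cultures, 24 h post-dose; bidirectional curve fit vs DMSO baseline, gain or loss of signal scored.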

[6] = BSK_3C_Vis: BioMAP Diversity Plus: 3C Assay for Morphology Visualization (AID 2283025); settings: primary human endothelial cells (HUVEC);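 also: fitted both ways so gain or loss versus DMSO counts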;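 as to AC50: light microscopy image of cell morphology used as background control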
Outline: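 HUVEC, 3C system; light microscopy of morphology at 24 h post-dose. Bidirectional fit vs DMSO baseline. Secondary readout, background-control function.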

[7] = read-out: Pselectin, SELP (gene 6403); test: BSK_4H_Pselectin: BioMAP Diversity Plus: 4H Assay for Pselectin Biomarker Activity (AID 2283026); settings: primary human endothelial cells (HUVEC); actives raise or lower the signal
Outline: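 HUVEC, 24 h chemical exposure; P-selectin read by ELISA. Bidirectional curve fit vs DMSO baseline; gain or loss of signal scored.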

[8] = BSK_4H_SRB: Viability Assessment in the BioMAP Diversity Plus: 4H Assay (AID 2283027); settings: primary human endothelial cells (HUVEC);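 also: cells exposed to compound for 24 h before staining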;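 as to AC50: curves fitted both ways versus DMSO so AC50 may be loss or gain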
Outline: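 Cytotoxicity readout: sulforhodamine B (0.1%) staining of total protein after 10% TCA fixation, measured at 560 nm in human umbilical vein endothelium at 24 h. DMSO set the baseline; fitting was bidirectional.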

[9] = BSK_BE3C_SRB: Viability Assessment in the BioMAP Diversity Plus: BE3C Assay (AID 2283028); settings: primary human bronchial epithelial cells;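 also: measured 24 h after chemical dosing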;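 as to AC50: fitted both ways so AC50 may mark signal gain or loss versus DMSO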
Outline: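 SRB total-protein staining (0.1%, after TCA fixation) of chemically dosed human bronchial epithelial primary cells at 24 h; DMSO serves as the negative control for bidirectional curve fitting.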

[10] = read-out: Thrombomodulin, THBD (gene 7056); test: BSK_3C_Thrombomodulin: BioMAP Diversity Plus: 3C Assay for Thrombomodulin Biomarker Activity (AID 2283029); settings: primary human endothelial cells (HUVEC); actives raise or lower the signal
Outline: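 HUVEC, 3C conditions; compound 24 h; thrombomodulin by ELISA; bidirectional curve fit vs DMSO baseline; parallel SRB total-protein staining for cytotoxicity.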

[11] = read-out: Urokinase-type plasminogen activator receptor (uPAR), PLAUR (gene 5329); test: BSK_4H_uPAR: BioMAP Diversity Plus: 4H Assay for Urokinase-type plasminogen activator receptor (uPAR) Biomarker Activity (AID 2283030); settings: primary human endothelial cells (HUVEC); actives raise or lower the signal
Outline: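 Endpoint derived via bidirectional curve fitting against DMSO baseline; readout was ELISA detection of uPAR on umbilical vein endothelial cells at 24 h post-treatment, with SRB-stained parallel cultures assessing cytotoxicity.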

[12] = read-out: Vascular endothelial growth factor receptor 2 (Homo sapiens) (UniProt P35968); test: BSK_4H_VEGFRII: BioMAP Diversity Plus: 4H Assay for Vascular endothelial growth factor receptor 2 (VEGFR2) Biomarker Activity (AID 2283031); settings: primary human endothelial cells (HUVEC); actives raise or lower the signal;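 as to AC50: cell-surface VEGFR2 protein level quantified by ELISA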
Outline: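 In this multiplexed HUVEC system, biomarker ELISA was performed after 24 h chemical exposure. Parallel SRB staining (TCA fixation, 560 nm) tracked cytotoxicity; DMSO served as baseline.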

[13] = read-out: Human Leukocyte Antigen - DR isotype (HLADR), HLA-DRA (gene 3122); test: BSK_BE3C_HLADR: BioMAP Diversity Plus: BE3C Assay for Human Leukocyte Antigen - DR isotype (HLADR) Biomarker Activity (AID 2283032); settings: primary human bronchial epithelial cells; actives raise or lower the signal
Outline: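 Primary human bronchial epithelial cells (BE3C); 24 h chemical exposure; HLA-DR by ELISA; bidirectional curve fit vs DMSO baseline.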

[14] = read-out: Interferon-gamma inducible Protein 10 (IP10), CXCL10 (gene 3627); test: BSK_BE3C_IP10: BioMAP Diversity Plus: BE3C Assay for Interferon-gamma inducible Protein 10 (IP10) Biomarker Activity (AID 2283034); settings: primary human bronchial epithelial cells; actives raise or lower the signal
Outline: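 ELISA readout of IP-10 in BE3C system: primary human bronchial epithelial cells, 24 h post-dosing; bidirectional curve fit vs DMSO baseline.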

[15] = read-out: Monokine induced gamma interferon (MIG), CXCL9 (gene 4283); test: BSK_BE3C_MIG: BioMAP Diversity Plus: BE3C Assay for Monokine induced gamma interferon (MIG) Biomarker Activity (AID 2283035); settings: primary human bronchial epithelial cells; actives raise or lower the signal;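 also: MIG protein measured by ELISA in BE3C cultures after 24 h of dosing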
Outline: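 hu bronchial epithelial 1° cells, 24 h cpd; MIG by ELISA; bidirectional fit, DMSO = baseline.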

[16] = read-out: Transforming growth factor beta 1 (TGFb1), TGFB1 (gene 7040); test: BSK_BE3C_TGFb1: BioMAP Diversity Plus: BE3C Assay for Transforming growth factor beta 1 (TGFb1) Biomarker Activity (AID 2283036;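 also: TGF-b1 protein level measured by ELISA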); settings: primary human bronchial epithelial cells; actives raise or lower the signal
Outline: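 Read-out: ELISA for TGF-b1 in primary human bronchial epithelial cultures, 24 h post-dose. Bidirectional curve fitting vs DMSO control; gain or loss of signal both scored.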

[17] = read-out: Plasminogen activator inhibitor-1 (PAI1), SERPINE1 (gene 5054); test: BSK_BE3C_PAI1: BioMAP Diversity Plus: BE3C Assay for Plasminogen activator inhibitor-1 (PAI1) Biomarker Activity (AID 2283037); settings: primary human bronchial epithelial cells; actives raise or lower the signal
Outline: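 ELISA read-out of PAI-1 from human bronchial epithelial primary cells, 24 h post-dosing; bidirectional curve fit vs DMSO baseline, gain or loss of signal scored.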

[18] = read-out: urokinase plasminogen activator (uPA), PLAU (gene 5328); test: BSK_BE3C_uPA: BioMAP Diversity Plus: BE3C Assay for urokinase plasminogen activator (uPA) Biomarker Activity (AID 2283038); settings: primary human bronchial epithelial cells; actives raise or lower the signal
Outline: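 Using confluent primary human lung bronchial epithelial cultures, we dosed chemicals, waited 24 h, then ran a uPA ELISA, fitting bidirectionally against DMSO.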

[19] = read-out: Urokinase-type plasminogen activator receptor (uPAR), PLAUR (gene 5329); test: BSK_BE3C_uPAR: BioMAP Diversity Plus: BE3C Assay for Urokinase-type plasminogen activator receptor (uPAR) Biomarker Activity (AID 2283039); settings: primary human bronchial epithelial cells; actives raise or lower the signal
Outline: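 ELISA readout of uPAR on human lung primary bronchial epithelial cells, 24 h post-dosing. Bidirectional curve fit relative to DMSO vehicle baseline; gain or loss of signal both scored.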

[20] = read-out: Vascular cell adhesion molecule 1 (VCAM1), VCAM1 (gene 7412); test: BSK_4H_VCAM1: BioMAP Diversity Plus: 4H Assay for Vascular cell adhesion molecule 1 (VCAM1) Biomarker Activity (AID 2283033); settings: primary human endothelial cells (HUVEC); actives raise or lower the signal
Outline: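 HUVEC, 24 h post-dose; VCAM-1 by ELISA. Bidirectional curve fit vs DMSO baseline. Parallel SRB total-protein stain (0.1% SRB after 10% TCA fixation, 560 nm) for cytotoxicity.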

Measured: AC50

CCOC(=O)COc1cc(-n2ncc(C(F)(F)F)c(C)c2=O)c(F)cc1Cl
active: [19] 0.459 µM
not listed: [20]
inactive: all other assays above

COC(=O)c1ccc(I)cc1S(=O)(=O)NC(=O)Nc1nc(C)nc(OC)n1
not listed: [9] | [20]
inactive: all other assays above

CCC(C)OC(=O)N1CCCCC1CCO (configuration not stated)
not listed: [4] | [20]
inactive: all other assays above

CCCCCCC(C)OC(=O)COc1nc(F)c(Cl)c(N)c1Cl (configuration not stated)
inactive: [5] | [10] | [13] | [14] | [15] | [16] | [17] | [18] | [19]
active: [1] 31.6 µM | [2] 36.5 µM | [3] 37.7 µM | [4] 30.1 µM | [6] 29.4 µM | [7] 30.8 µM | [8] 34.5 µM | [11] 31.2 µM | [12] 31.9 µM | [20] 39 µM

CSC(=O)c1cccc2nnsc12
not listed: [9]
inactive: all other assays above

CC(C)(c1ccc(O)cc1)c1ccc(O)cc1
inactive: [1] | [2] | [3] | [5] | [6] | [7] | [8] | [9] | [10] | [11] | [12] | [13] | [14] | [15] | [16] | [17] | [18] | [19]
active: [6] 39.6 µM and 20 µM | [9] 24 µM | [14] 9.06 µM | [17] 24.3 µM

CC(=O)S[C@@H]1CC2=CC(=O)CC[C@]2(C)[C@H]2CC[C@@]3(C)[C@@H](CC[C@@]34CCC(=O)O4)[C@H]12
active: [1] 26.3 µM | [2] 18.9 µM | [4] 25.7 µM | [8] 32 µM | [20] 34.3 µM | [14] 30.9 µM
not listed: [7] | [9]
inactive: all other assays above

CC1(C)C(C=C(Cl)Cl)C1C(=O)OCc1cccc(Oc2ccccc2)c1 (configuration not stated)
active: [1] 5.44 µM | [6] 20 µM
not listed: [4]
inactive: all other assays above

Cc1nn(C)c(Oc2ccccc2)c1C=NOCc1ccc(C(=O)OC(C)(C)C)cc1
inactive: [3] | [12] | [15] | [16] | [18] | [19]
active: [1] 3.97 µM | [2] 9.81 µM | [4] 9.91 µM | [5] 4.59 µM | [6] 15.2 µM | [7] 12.9 µM | [8] 16.3 µM | [10] 5.41 µM | [11] 30.6 µM | [13] 0.814 µM | [14] 11.7 µM | [17] 7.02 µM

CCCOC(=O)NCCCN(C)C
active: [13] 4.29 µM | [19] 0.148 µM
inactive: all other assays above

CCOC(=O)C(C)Oc1ccc(Oc2nc3ccc(Cl)cc3o2)cc1 (configuration not stated)
active: [1] 20 µM | [13] 20 µM | [17] 33.5 µM | [18] 24.3 µM
not listed: [9] | [20]
inactive: all other assays above

O=C(c1ccc(O)cc1O)c1ccc(O)cc1O
active: [14] 30.5 µM | [17] 34.6 µM
not listed: [9]
inactive: all other assays above
